Where “and” joins values, the source holds several entries; their conditions need not be identical. Equal values may be shown once. Inconclusive results are not listed. Where a call stands in place of a potency, no number is given. Calls of active or inactive are those of the source. Unless noted, calls come from the whole dose curve; as a rule, active = well fitted curve in the direction sought with a large enough effect; inconclusive = small, poorly fitted or top-dose-only effect, or another doubt; inactive = no such curve, though single readings can be large; an effect the other way counts as inactive or inconclusive.
Key:
[1] = Cell Viability - LYMP2-016 (AID 984);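 note: cells exposed to compound for 24 hours at 37 °C; nearly all actives have a fitted effect of over 55% in size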; note: potency is the fitted concentration of half-maximal effect
Outline: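 Acute toxicity in a Coriell human lymphoblastoid line is scored as loss of intracellular ATP over 24 h of treatment in complete medium. CellTiter-Glo signal is fitted across concentrations with the Hill equation to give AC50.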

[2] = Cell Viability - LYMP2-018 (AID 985);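 note: compound exposure lasted 24 hr at 37 °C; nearly all actives have a fitted effect of over 50% in size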; note: potency is the fitted concentration of half-maximal effect
Outline: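 Seed 2500 lymphoblastoid cells per well, incubate 5 hr at 37 C, add compound and incubate 24 hr at 37 C, add CellTiter-Glo, wait 30 min at room temperature, then read luminescence.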

[3] = Cell Viability - LYMP2-020 (AID 986);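 note: cells exposed to compound for 24 h at 37 °C; nearly all actives have a fitted effect of over 55% in size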; note: potency is the fitted concentration of half-maximal effect
Outline: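 Seed 2500 cells per well and incubate 5 hr at 37 C. Add compounds at a concentration series and incubate 24 hr at 37 C. Add CellTiter-Glo, wait 30 min at RT, read luminescence, and fit a Hill curve for AC50.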

[4] = Cell Viability - LYMP2-026 (AID 989);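 note: cells exposed to compound for 24 h at 37 °C; nearly all actives have a fitted effect of over 50% in size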; note: potency is the fitted concentration of half-maximal effect
Outline: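 Cells are seeded at 2500 per well and held 5 hr at 37 C. Compounds are added in concentration series for 24 hr, then CellTiter-Glo reagent is applied and luminescence read.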

[5] = Cell Viability - LYMP1-002 - Assay at 24 hr (AID 993); note: potency is the fitted concentration of half-maximal effect
Outline: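 Acute toxicity is measured as concentration-dependent loss of cellular ATP in a human lymphoblastoid line (Coriell LYMP1-002) after 24 h treatment in complete medium. ATP is quantified by luciferase luminescence and AC50 derived by Hill modelling.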

[6] = Cell Viability - LYMP1-002 - Assay at 40 hr (AID 994); note: nearly all actives have a fitted effect of over 60% in size; note: potency is the fitted concentration of half-maximal effect
Outline: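 Cells are plated at 2500 per well and rested 5 hr at 37 C. Compounds are added and incubated 40 hr at 37 C. CellTiter-Glo reagent is added for 30 min at room temperature before luminescence is read.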

[7] = qHTS Assay for Lipid Storage Modulators (AID 1519; calls by dose curve); conditions: Drosophila S3 cells, BODIPY lipid droplet/cell ratio, laser cytometry, cells loaded with oleic acid
Outline: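 Cells seeded at 5,000 per well were treated with compounds over a concentration series and loaded with oleic acid (400 uM, as added). Lipid droplet fluorescence (488 nm excitation, 500-530 nm channel) was read by laser-scanning cytometry and normalized to 20 uM Triacsin C.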

[8] = molecular target: Alpha-galactosidase A (Homo sapiens) (UniProt P06280); experiment: Counterscreen for Glucocerebrosidase Inhibitors: qHTS Assay for Human alpha-Galactosidase at pH 4.5 (AID 992)
Outline: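 Fluorogenic 1536-well qHTS at pH 4.5 (citrate, Tween-20): 2 nM enzyme, 80 uM 4-MU-alpha-galactoside, 20 min room temperature, NaOH/glycine stop. Titration 0.7 nM to 77 uM, data normalized to no-enzyme and full-activity controls, Hill-fitted AC50.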

[9] = molecular target: alpha-glucosidase (Oryza sativa, rice) (UniProt Q653V4); experiment: Counterscreen for Glucocerebrosidase Inhibitors: qHTS Assay for Rice alpha-Glucosidase at pH 5.0 (AID 997)
Outline: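 Endpoint fluorogenic assay at pH 5.0: compounds (0.7 nM to 77 uM) titrated against 4 nM rice enzyme and 400 uM 4-MU-alpha-glucoside for 20 min at room temperature; NaOH/glycine stop, read ex 365/em 440 nm, Hill-fitted AC50.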

[10] = measured here: cell count channel max response
[11] = measured here: lipid channel max response

Alpha-galactosidase A (Homo sapiens), sequence (P06280 whole entry, looked up): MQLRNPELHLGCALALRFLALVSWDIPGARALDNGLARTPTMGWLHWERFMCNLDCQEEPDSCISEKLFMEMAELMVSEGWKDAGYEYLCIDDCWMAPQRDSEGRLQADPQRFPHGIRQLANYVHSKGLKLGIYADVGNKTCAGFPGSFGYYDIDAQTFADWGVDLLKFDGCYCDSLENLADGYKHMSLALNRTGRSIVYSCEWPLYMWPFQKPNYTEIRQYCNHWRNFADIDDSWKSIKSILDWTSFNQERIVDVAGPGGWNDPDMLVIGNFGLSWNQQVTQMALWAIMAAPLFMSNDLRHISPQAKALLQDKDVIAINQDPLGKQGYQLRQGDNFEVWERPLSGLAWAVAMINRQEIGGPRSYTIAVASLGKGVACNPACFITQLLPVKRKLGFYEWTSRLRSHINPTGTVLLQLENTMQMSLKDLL

Q: Which results are given for `Cc1ccnc2c1NC(=O)c1cccnc1N2C1CC1`?
A: Potency [1]: inactive; Potency [2]: inactive; Potency [3]: inactive; Potency [4]: inactive; Potency [5]: inactive; Potency [6]: inactive

Q: What does the source list for `COc1ccc2cc3[n+](cc2c1OC)CCc1cc2c(cc1-3)OCO2`?
A: Potency [5]: inactive; Potency [6]: inactive; activity change, negative = inhibition ([7]; at 25.7 µM (top of the series)): -1.57% (inactive); max response [7, 10]: -13.6%; max response [7, 11]: -12.8%

Q: For `NC(N)=NC(N)=NCCc1ccccc1`, which Potency [1] is on record?
A: inactive

Q: And the Potency [2]?
A: inactive

Q: And the Potency [4]?
A: inactive

Q: What about the Potency [5] of the same molecule?
A: inactive

Q: What about the Potency [6] of the same molecule?
A: inactive

Q: Which outcome [8] does the source give for `CC(=O)[C@H]1CC[C@H]2[C@@H]3CCC4=CC(=O)CC[C@]4(C)[C@H]3CC[C@]12C` here?
A: inactive

Q: What about the outcome [9] of the same molecule?
A: inactive

Q: And the activity change, negative = inhibition ([7]; at 57.5 µM (top of the series))?
A: 1.11% (inactive)

Q: And the max response [7, 10]?
A: -15.2%

Q: What about the max response [7, 11] of the same molecule?
A: -13.1%

Q: For `CCn1cc(C(=O)O)c(=O)c2cc(F)c(N3CCNCC3)nc21`, which activity change, negative = inhibition ([7]; at 25.7 µM (top of the series)) is on record?
A: 0.491% (inactive)

Q: What about the activity change, negative = inhibition ([7]; at 57.5 µM (top of the series)) of the same molecule?
A: 8.65% (inactive)

Q: And the max response [7, 10]?
A: 9.91% and 14.4%

Q: And the max response [7, 11]?
A: 12.7% and 27.2%

Q: For `CN(C)c1ccc(C(=C2C=CC(=[N+](C)C)C=C2)c2ccc(N(C)C)cc2)cc1`, which Potency [1] is on record?
A: 2000 nM (active)

Q: What about the Potency [2] of the same molecule?
A: 2000 nM (active)

Q: And the Potency [3]?
A: 2000 nM (active)

Q: What about the Potency [4] of the same molecule?
A: 2510 nM (active)

Q: What about the Potency [5] of the same molecule?
A: 3160 nM (active)

Q: What about the Potency [6] of the same molecule?
A: 3980 nM (active)

Q: Which outcome [8] does the source give for `Cc1ccc(S(=O)(=O)N[C@@H](Cc2ccccc2)C(=O)CCl)cc1` here?
A: inactive

Q: What about the outcome [9] of the same molecule?
A: inactive

Q: What does the source list for `CC(=O)CC(c1ccccc1)c1c(O)c2ccccc2oc1=O` (centres undefined)?
A: activity change, negative = inhibition ([7]; at 57.5 µM (top of the series)): 15.6% (inactive); max response [7, 10]: 10.6%; max response [7, 11]: 30.9%

Q: Which Potency [1] does the source give for `CCc1cc(C(N)=S)ccn1` here?
A: inactive

Q: And the Potency [2]?
A: inactive

Q: And the Potency [3]?
A: inactive

Q: What about the Potency [4] of the same molecule?
A: inactive

Q: What about the Potency [5] of the same molecule?
A: inactive

Q: And the Potency [6]?
A: inactive

Q: What about the activity change, negative = inhibition ([7]; at 25.7 µM (top of the series)) of the same molecule?
A: -2.71% (inactive)

Q: What about the activity change, negative = inhibition ([7]; at 57.5 µM (top of the series)) of the same molecule?
A: 6.15% (inactive)

Q: What about the max response [7, 10] of the same molecule?
A: -9.37% and 8.92%

Q: What about the max response [7, 11] of the same molecule?
A: -12.5% and 21.6%

Q: What does the source list for `COc1cc(NS(=O)(=O)c2ccc(N)cc2)nc(OC)n1`?
A: activity change, negative = inhibition ([7]; at 25.7 µM (top of the series)): -1.42% (inactive); activity change, negative = inhibition ([7]; at 57.5 µM (top of the series)): 14.8% (inactive); max response [7, 10]: -11.2% and 9.08%; max response [7, 11]: -12.8% and 25.1%

Q: For `Cc1ncc([N+](=O)[O-])n1CCO`, which Potency [1] is on record?
A: inactive

Q: And the Potency [2]?
A: inactive

Q: What about the Potency [3] of the same molecule?
A: inactive

Q: What about the Potency [4] of the same molecule?
A: inactive

Q: What about the Potency [5] of the same molecule?
A: inactive

Q: And the Potency [6]?
A: inactive

Q: And the activity change, negative = inhibition ([7]; at 57.5 µM (top of the series))?
A: 8.03% (inactive)

Q: And the max response [7, 10]?
A: 17.2%

Q: And the max response [7, 11]?
A: 27.3%

Q: With `CC[C@H](C)C(=O)O[C@H]1C[C@@H](C)C=C2C=C[C@H](C)[C@H](CC[C@@H]3C[C@@H](O)CC(=O)O3)[C@H]21` as the molecule, how does the Potency [1] read?
A: inactive

Q: What about the Potency [2] of the same molecule?
A: inactive

Q: What about the Potency [4] of the same molecule?
A: inactive

Q: What about the Potency [5] of the same molecule?
A: inactive

Q: For `CC(C)(Sc1cc(C(C)(C)C)c(O)c(C(C)(C)C)c1)Sc1cc(C(C)(C)C)c(O)c(C(C)(C)C)c1`, which activity change, negative = inhibition ([7]; at 25.7 µM (top of the series)) is on record?
A: -2.44% (inactive)

Q: And the activity change, negative = inhibition ([7]; at 57.5 µM (top of the series))?
A: 6.58% (inactive)

Q: And the max response [7, 10]?
A: 2.96% and 13.3%

Q: What about the max response [7, 11] of the same molecule?
A: 1.97% and 25.1%

Q: For `CC(C)(C)NC(=O)[C@H]1CC[C@H]2[C@@H]3CC[C@H]4NC(=O)C=C[C@]4(C)[C@H]3CC[C@]12C`, which outcome [8] is on record?
A: inactive

Q: And the outcome [9]?
A: inactive

Q: What does the source list for `Nc1ccc(S(=O)(=O)Nc2ccccn2)cc1`?
A: activity change, negative = inhibition ([7]; at 25.7 µM (top of the series)): -0.611% (inactive); activity change, negative = inhibition ([7]; at 57.5 µM (top of the series)): 8.46% (inactive); max response [7, 10]: -5.02% and 31.9%; max response [7, 11]: -4.54% and 46.5%

Q: For `CC1=NN(c2ccccc2)C(=O)C1`, which Potency [1] is on record?
A: inactive

Q: What about the Potency [2] of the same molecule?
A: inactive

Q: And the Potency [3]?
A: inactive

Q: And the Potency [4]?
A: inactive

Q: What about the Potency [5] of the same molecule?
A: inactive

Q: What about the Potency [6] of the same molecule?
A: inactive

Q: What about the activity change, negative = inhibition ([7]; at 57.5 µM (top of the series)) of the same molecule?
A: 5.32% (inactive)

Q: And the max response [7, 10]?
A: 16.1%

Q: What about the max response [7, 11] of the same molecule?
A: 20.6%

Q: Which Potency [1] does the source give for `Cc1cc(NS(=O)(=O)c2ccc(N)cc2)no1` here?
A: inactive

Q: What about the Potency [2] of the same molecule?
A: inactive

Q: What about the Potency [3] of the same molecule?
A: inactive

Q: And the Potency [4]?
A: inactive

Q: What about the Potency [5] of the same molecule?
A: inactive

Q: And the Potency [6]?
A: inactive

Q: Which Potency [1] does the source give for `Cc1noc(NS(=O)(=O)c2ccc(N)cc2)c1C` here?
A: inactive

Q: And the Potency [2]?
A: inactive

Q: What about the Potency [3] of the same molecule?
A: inactive

Q: And the Potency [4]?
A: inactive

Q: What about the Potency [5] of the same molecule?
A: inactive

Q: What about the Potency [6] of the same molecule?
A: inactive

Q: With `COc1cc2ncnc(Nc3cccc(Cl)c3)c2cc1OC` as the molecule, how does the outcome [8] read?
A: inactive

Q: What about the outcome [9] of the same molecule?
A: inactive

Q: For `CCCCOc1ccc(CC(=O)NO)cc1`, which activity change, negative = inhibition ([7]; at 25.7 µM (top of the series)) is on record?
A: 0.283% (inactive)

Q: What about the max response [7, 10] of the same molecule?
A: -2.68%

Q: And the max response [7, 11]?
A: -0.905%

Q: Which Potency [1] does the source give for `O=C(N[C@H](CO)[C@H](O)c1ccc([N+](=O)[O-])cc1)C(Cl)Cl` here?
A: inactive

Q: And the Potency [2]?
A: inactive

Q: What about the Potency [3] of the same molecule?
A: inactive

Q: And the Potency [4]?
A: inactive

Q: And the Potency [5]?
A: inactive

Q: What about the Potency [6] of the same molecule?
A: inactive

Q: What about the activity change, negative = inhibition ([7]; at 57.5 µM (top of the series)) of the same molecule?
A: 4.84% (inactive)

Q: What about the max response [7, 10] of the same molecule?
A: -11.7%

Q: And the max response [7, 11]?
A: -6.22%

Q: With `Nc1nc(N)c2nc(CNc3ccc(C(=O)NC(CCC(=O)O)C(=O)O)cc3)cnc2n1` (centres undefined) as the molecule, how does the activity change, negative = inhibition ([7]; at 57.5 µM (top of the series)) read?
A: 6.58% (inactive) and 1.3% (inactive)

Q: And the max response [7, 10]?
A: 6.78% and -3.02%

Q: What about the max response [7, 11] of the same molecule?
A: 18.5% and 0.109%

Q: With `Cc1nnc(NS(=O)(=O)c2ccc(N)cc2)s1` as the molecule, how does the Potency [1] read?
A: inactive

Q: And the Potency [2]?
A: inactive

Q: What about the Potency [3] of the same molecule?
A: inactive

Q: And the Potency [4]?
A: inactive

Q: What about the Potency [5] of the same molecule?
A: inactive

Q: And the Potency [6]?
A: inactive

Q: And the activity change, negative = inhibition ([7]; at 25.7 µM (top of the series))?
A: 0.279% (inactive)

Q: What about the activity change, negative = inhibition ([7]; at 57.5 µM (top of the series)) of the same molecule?
A: 7.74% (inactive)

Q: What about the max response [7, 10] of the same molecule?
A: -3.37% and -1.8%

Q: And the max response [7, 11]?
A: -7.15% and 7.76%

Q: What does the source list for `CCCc1cc(C(N)=S)ccn1`?
A: activity change, negative = inhibition ([7]; at 57.5 µM (top of the series)): 6.18% (inactive); max response [7, 10]: 8.06%; max response [7, 11]: 15.8%

Source: PubChem BioAssay (NCATS)
